# In PubChem BioAssay (EPA / NIEHS):
# Several values for one entry are separate records, joined by “and”; a condition that tells them apart may be missing. Equal values may be shown once. Activity calls are given as the source filed them. Rule for the calls: active = hit-call score of the fitted dose curve at least 0.9, where 1 is the maximum; inactive = score below 0.9.
# Read-out: Interleukin-8 (IL8), CXCL8 (gene 3576)
# Assay: BSK_SAg_IL8: BioMAP Diversity Plus: SAg Assay for Interleukin-8 (IL8) Biomarker Activity (AID 2283094)
# Details: primary human HUVEC with PBMC; actives raise or lower the signal
# Protocol: BSK_SAg is a cell-based, multiplexed-readout assay that uses umbilical vein endothelium and peripheral blood mononuclear cells, a human vascular primary cell co-culture, with measurements taken at 24 hours after chemical dosing in a 96-well plate.BSK_SAg_IL8 is an assay component measured in the BSK_SAg assay. It measures IL-8 antibody related to regulation of gene expression using ELISA technology.Data from the assay component BSK_SAg_IL8 was analyzed into 1 assay endpoint. This assay endpoint, BSK_SAg_IL8, was analyzed with bidirectional fitting relative to DMSO as the negative control and baseline of activity. Using a type of binding reporter, gain or loss-of-signal activity can be used to understand changes in the signaling as they relate to the gene CXCL8. Furthermore, this assay endpoint can be referred to as a primary readout, because this assay has produced multiple assay endpoints where this one serves a signaling function. To generalize the intended target to other relatable targets, this assay endpoint is annotated to the cytokine intended target family, where the subfamily is interleukins.
# The levels of cell surface (or secreted, indicated by the prefix "s") biomarker endpoints were measured by ELISA. Overt cytotoxicity to cells in confluent adherent cultures (all systems other than the BT system) was assessed by measuring total protein levels using sulforhodamine B (SRB) staining in parallel cultures at the time of biomarker measurements, indicated as SRB endpoints. For proliferation assays for adherent cell types, individual cell types are cultured at sub-confluence and relative cell numbers quantified by SRB staining at time points optimized for each system (48 h: 3C and CASM3C systems; 72 h: BT and HDF3CGF systems; 96 h: SAg system). SRB was performed by staining cells with 0.1% SRB after fixation with 10% TCA and reading wells at 560 nm.Viability and proliferation of PBMC (T cells) was quantified by Alamar Blue reduction for the SAg and BT systems. For PBMC viability (referred to as PBMC Cytotoxicity within the assay endpoint names), cells were plated (75,000/well in a 96-well plate) and then chemical samples added for 1 h before addition of activators, SEB and TSST-1 (20 ng/mL final concentration each). Cells were incubated for 90 h. Then, Alamar Blue (20 uL/well) (Invitrogen, Cat DAL1100) was added for 6 h, and the plates were read with a fluorescence microplate reader at 546/580 nm (excitation/emission). For PBMC proliferation, cells were plated and activated as above but incubated for only 16 h prior to addition of Alamar Blue. Plates were read after 6 h.
SMILES,AC50,outcome
O=C(OC[C@H]1O[C@@H](OC(=O)c2cc(O)c(O)c(OC(=O)c3cc(O)c(O)c(O)c3)c2)[C@H](OC(=O)c2cc(O)c(O)c(OC(=O)c3cc(O)c(O)c(O)c3)c2)[C@@H](OC(=O)c2cc(O)c(O)c(OC(=O)c3cc(O)c(O)c(O)c3)c2)[C@@H]1OC(=O)c1cc(O)c(O)c(OC(=O)c2cc(O)c(O)c(O)c2)c1)c1cc(O)c(O)c(OC(=O)c2cc(O)c(O)c(O)c2)c1,10.2 µM (active),
CCCCCCc1ccc(O)cc1O,24.4 µM (active),
CC[C@H](C)C(=O)O[C@H]1C[C@@H](C)C=C2C=C[C@H](C)[C@H](CC[C@@H]3C[C@@H](O)CC(=O)O3)[C@H]21,0.147 µM (active),
Clc1nc(Cl)c(Cl)c(Cl)c1Cl,14.4 µM (active),
O=P(OC(CCl)CCl)(OC(CCl)CCl)OC(CCl)CCl,20 µM (active),
CCOC(=O)CC(CC(=O)OCC)(OC(C)=O)C(=O)OCC,,inactive
CC(C)=CCCC(C)=CC=O,,inactive
O=C(O)CC(O)C(=O)O (stereo not given),,inactive
O=C1CCC(N2C(=O)c3ccccc3C2=O)C(=O)N1 (stereo not given),,inactive
Cc1ccc(S(=O)(=O)O)cc1C,,inactive
Cn1c(=O)cc(Oc2ccc(F)cc2F)c2cnc(NCC(C)(C)O)nc21,1.09 µM (active),
COCCOCCOCCOC,,inactive
CC1(C)C(=O)N(Br)C(=O)N1Br,,inactive
NC(=O)NO,,inactive
CC(O)CN(CCN(CC(C)O)CC(C)O)CC(C)O (stereo not given),,inactive
O=C(O)c1cc(N=Nc2ccc(S(=O)(=O)Nc3ccccn3)cc2)ccc1O,,inactive
CNS(=O)(=O)c1cc(C(=O)N2CCC(CCN3C4CCC3CC(n3c(C)nc5ccccc53)C4)(c3cccc(F)c3)CC2)c(Cl)cc1F (stereo not given),20 µM (active),
CCCCCCCCO,,inactive
COc1ccc(/C=C/S(=O)(=O)NC(=O)c2ccc(C)cc2Cl)cc1,,inactive
CCOc1cccc(-n2cc(C(=O)N3CCN(c4cc(C(=O)O)c5ccccc5c4)CC3)nc2-c2ccc(C)cc2)c1,11.4 µM (active),

SMILES,AC50,outcome
C=CC(=C)CCC=C(C)C,,inactive
Cc1ccc(C)c(O)c1,,inactive
Cn1cnc([N+](=O)[O-])c1Sc1ncnc2nc[nH]c12,12.9 µM (active) and 12.6 µM (active) and 9.23 µM (active),
CCNc1ccccc1,,inactive
O=c1n(CC2CO2)c(=O)n(CC2CO2)c(=O)n1CC1CO1 (stereo not given),20 µM (active),
Fc1ccccc1[C@@H](F)COC1CCC(Nc2ncnc3[nH]ncc23)CC1 (stereo not given in full),20 µM (active),
CCC(C)(C)C(=O)O[C@H]1C[C@@H](C)C=C2C=C[C@H](C)[C@H](CC[C@@H]3C[C@@H](O)CC(=O)O3)[C@H]21,0.149 µM (active),
CCOCCO,,inactive
Cc1ccc(O)cc1,,inactive
COCCOc1cc2cc(C(=O)NC3CCN(C(C)C)CC3)n(CC(=O)Nc3ccc(Cl)cn3)c2cn1,,inactive
Cc1[nH]cnc1C[C@H]1CCc2c(C)c3ccccc3n2C1=O,24.7 µM (active),
CC(C)CCO,,inactive
CC(=O)OCCC(C)C,,inactive
CCCC(=O)OCC,,inactive
O=C1OC(=O)C2C3C=CC(C3)C12 (stereo not given),,inactive
CC/C(=C\C(=N/O)C(N)=O)C(C)[N+](=O)[O-] (stereo not given),,inactive
C1=CCCC=CCCC=CCC1,,inactive
C1N2CN3CN1CN(C2)C3,,inactive
CCOC(=O)COc1ccc2c(c1)CC(NCC(O)c1cccc(Cl)c1)CC2 (stereo not given),18.3 µM (active),
CCCCCCCCCCCCCCCO,28.6 µM (active),
